Experimental data reported in PubChem BioAssay (EPA / NIEHS).
The source made the active and inactive calls. Rule for the calls: active = hit-call score of the fitted dose curve at least 0.9, where 1 is the maximum; inactive = score below 0.9.

Read-out: Monocyte Chemoattractant Protein-1 (MCP1), CCL2 (gene 6347)
Test: BSK_SAg_MCP1: BioMAP Diversity Plus: SAg Assay for Monocyte Chemoattractant Protein-1 (MCP1) Biomarker Activity (AID 2283090)
Settings: primary human HUVEC with PBMC; actives raise or lower the signal
Experimental: BSK_SAg is a cell-based, multiplexed-readout assay that uses umbilical vein endothelium and peripheral blood mononuclear cells, a human vascular primary cell co-culture, with measurements taken at 24 hours after chemical dosing in a 96-well plate.BSK_SAg_MCP1 is an assay component measured in the BSK_SAg assay. It measures MCP-1 antibody related to regulation of gene expression using ELISA technology.Data from the assay component BSK_SAg_MCP1 was analyzed into 1 assay endpoint. This assay endpoint, BSK_SAg_MCP1, was analyzed with bidirectional fitting relative to DMSO as the negative control and baseline of activity. Using a type of binding reporter, gain or loss-of-signal activity can be used to understand changes in the signaling as they relate to the gene CCL2. Furthermore, this assay endpoint can be referred to as a primary readout, because this assay has produced multiple assay endpoints where this one serves a signaling function. To generalize the intended target to other relatable targets, this assay endpoint is annotated to the cytokine intended target family, where the subfamily is chemotactic factor.
The levels of cell surface (or secreted, indicated by the prefix "s") biomarker endpoints were measured by ELISA. Overt cytotoxicity to cells in confluent adherent cultures (all systems other than the BT system) was assessed by measuring total protein levels using sulforhodamine B (SRB) staining in parallel cultures at the time of biomarker measurements, indicated as SRB endpoints. For proliferation assays for adherent cell types, individual cell types are cultured at sub-confluence and relative cell numbers quantified by SRB staining at time points optimized for each system (48 h: 3C and CASM3C systems; 72 h: BT and HDF3CGF systems; 96 h: SAg system). SRB was performed by staining cells with 0.1% SRB after fixation with 10% TCA and reading wells at 560 nm.Viability and proliferation of PBMC (T cells) was quantified by Alamar Blue reduction for the SAg and BT systems. For PBMC viability (referred to as PBMC Cytotoxicity within the assay endpoint names), cells were plated (75,000/well in a 96-well plate) and then chemical samples added for 1 h before addition of activators, SEB and TSST-1 (20 ng/mL final concentration each). Cells were incubated for 90 h. Then, Alamar Blue (20 uL/well) (Invitrogen, Cat DAL1100) was added for 6 h, and the plates were read with a fluorescence microplate reader at 546/580 nm (excitation/emission). For PBMC proliferation, cells were plated and activated as above but incubated for only 16 h prior to addition of Alamar Blue. Plates were read after 6 h.

SMILES | outcome | AC50
Cc1cc(Cc2ccc(N)c(C)c2)ccc1N | inactive | 
CO[C@@H]1COCC[C@@H]1N[C@@H]1CC[C@@](C(=O)N2CCc3ncc(C(F)(F)F)cc3C2)(C(C)C)C1 | inactive | 
C=CCc1ccc(OC)c(OC)c1 | inactive | 
CC(C)(C)c1ccccc1 | inactive | 
O=C1NC(=O)C(c2ccccc2)(c2ccccc2)N1 | inactive | 
OCC(CO)n1cnc(-c2ccc(F)cc2)c1-c1ccnc(Oc2ccccc2)n1 |  | 2.02 µM (active)
COc1ccc(C(=O)Nc2nc3ccccc3c(NCc3ccccc3)c2C#N)cc1 | inactive | 
Cc1cn([C@H]2C=C[C@@H](CO)O2)c(=O)[nH]c1=O | inactive | 
CC(N)=O | inactive | 
CC(=O)S[C@H](C(=O)N[C@H]1Cc2ccccc2[C@H]2CCC[C@@H](C(=O)O)N2C1=O)C(C)C | inactive | 
CCCCCCCCCCCCCCOS(=O)(=O)O | inactive | 
CC(C)NCC(O)c1ccc(O)c(O)c1 (stereo not given) | inactive | 
Cc1ccc(-c2cc(C(F)(F)F)nn2-c2ccc(S(N)(=O)=O)cc2)cc1 |  | 30.5 µM (active)
CN(C)C(=O)NC1(c2ccccc2)CCN(CCC[C@]2(c3ccc(Cl)c(Cl)c3)CCCN(C(=O)c3ccccc3)C2)CC1 | inactive | 
C#CC(O)C(CC)CCCC (stereo not given) | inactive | 
CC(=O)O | inactive | 
COc1ccc(OC(F)(F)F)cc1CN[C@H]1CCCN[C@H]1c1ccccc1 | inactive | 
Nc1nc(=S)c2[nH]cnc2[nH]1 | inactive | 
NC=O | inactive | 
CCc1nc(N)nc(N)c1-c1ccc(Cl)cc1 | inactive | 

SMILES | outcome | AC50
CCCCCCCCCC[N+](C)(C)[O-] | inactive | 
CCCCCCCCCCCCCCCCO | inactive | 
Cn1cnc2c1c(=O)[nH]c(=O)n2C | inactive | 
CCCCCCC(C=O)=Cc1ccccc1 |  | 32 µM (active)
CCOCCOCCO | inactive | 
CCCCC(CC)COC(=O)CCCCCCCC(=O)OCC(CC)CCCC (stereo not given) | inactive | 
COC(=O)CCCC(=O)OC | inactive | 
O=C1CCCCC1 | inactive | 
CC(C)c1cccc(C(C)C)c1 | inactive | 
CC(=O)OCC(COC(C)=O)OC(C)=O | inactive | 
O=C(N[C@@H](c1ccccc1)[C@@H]1CCCCN1)c1cccc(C(F)(F)F)c1Cl |  | 23.4 µM (active)
Cc1occc(=O)c1O | inactive | 
CCCCC(CC)CO (stereo not given) | inactive | 
CCN(CC)CCOc1ccc(C(=C(Cl)c2ccccc2)c2ccccc2)cc1 |  | 11.2 µM (active)
C=CCCCCCCCCCCCC | inactive | 
CC(C)COC(=O)CCCCC(=O)OCC(C)C | inactive | 
CC(=O)[C@@]1(O)CC[C@H]2[C@@H]3CCC4=CC(=O)CC[C@]4(C)[C@H]3CC[C@@]21C | inactive | 
COC(=O)CCC(=O)OC | inactive | 
CC1(C)C(=O)NC(=O)N1CO | inactive | 
O=C(O)c1[nH]n(-c2ccc(S(=O)(=O)O)cc2)c(=O)c1N=Nc1ccc(S(=O)(=O)O)cc1 | inactive | 
